# Results filed as inconclusive are left out. The source made the active and inactive calls. How the source made its calls: active means hit-call score of the fitted dose curve at least 0.9, where 1 is the maximum; inconclusive means response in the unintended direction; inactive means score below 0.9.
# Assays:
# [1] = molecular target: AR (gene 367) (UniProt P10275); experiment: ACEA_AR_antagonist_80hr: ACEA Biosciences xCELLigence Real-Time Cell Analysis on Androgen Receptor Antagonism for Proliferation (AID 2283787);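 further: 22Rv1 human prostate cancer cells with growth followed by electrical impedance; hits lower the impedance growth signal relative to DMSO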
# Chain of AR (gene 367) (P10275 whole entry, looked up): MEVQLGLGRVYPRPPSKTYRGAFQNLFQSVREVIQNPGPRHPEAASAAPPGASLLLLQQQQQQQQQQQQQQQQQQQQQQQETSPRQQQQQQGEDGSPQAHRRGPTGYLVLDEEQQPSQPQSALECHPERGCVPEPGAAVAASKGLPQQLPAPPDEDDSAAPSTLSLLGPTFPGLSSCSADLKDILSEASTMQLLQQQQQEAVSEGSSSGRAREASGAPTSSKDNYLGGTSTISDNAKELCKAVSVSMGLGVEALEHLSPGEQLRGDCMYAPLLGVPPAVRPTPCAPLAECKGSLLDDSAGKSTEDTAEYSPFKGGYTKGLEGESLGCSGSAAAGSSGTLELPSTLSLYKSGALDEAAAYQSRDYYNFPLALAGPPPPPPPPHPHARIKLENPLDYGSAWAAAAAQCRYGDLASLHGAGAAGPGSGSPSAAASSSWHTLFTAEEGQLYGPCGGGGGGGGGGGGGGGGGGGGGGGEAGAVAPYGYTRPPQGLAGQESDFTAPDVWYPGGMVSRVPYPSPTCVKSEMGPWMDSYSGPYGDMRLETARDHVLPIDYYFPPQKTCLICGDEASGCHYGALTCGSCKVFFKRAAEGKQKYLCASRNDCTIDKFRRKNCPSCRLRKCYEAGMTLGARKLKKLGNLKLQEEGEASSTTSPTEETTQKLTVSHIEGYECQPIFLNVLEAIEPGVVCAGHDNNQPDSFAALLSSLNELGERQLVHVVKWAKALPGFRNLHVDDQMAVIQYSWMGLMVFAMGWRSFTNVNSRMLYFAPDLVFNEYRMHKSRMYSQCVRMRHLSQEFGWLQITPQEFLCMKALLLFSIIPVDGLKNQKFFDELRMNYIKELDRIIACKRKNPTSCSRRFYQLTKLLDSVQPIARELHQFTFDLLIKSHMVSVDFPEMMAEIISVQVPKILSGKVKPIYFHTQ
# Procedure, shortened: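 Impedance readout (RT-CES), 80 h post-dose; loss-of-signal vs DMSO baseline. 22Rv1 cells in assay medium. Compounds: 8-pt 1:4 series, max 100 uM final, up to 0.5% DMSO; n = 2.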
# [2] = STM_H9_NormalizedViability: Cytotoxicity Assessment at 120 hours in the Stemina devTOX quickPredict H9 human embryonic stem cell (hESC)-based Assay (AID 2283784)
# Procedure, shortened: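 Pluripotent H9 hESCs were exposed, with chemical and media replaced every 24 h. Viability was read by CellTiter-Fluor fluorescence, background-corrected and normalized to the 0.1% DMSO neutral control per plate. Loss of signal was fitted.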
# [3] = ATG_M_06_XSP1: Attagene TRANS-FACTORIAL Multi-Species (XSP1) HepG2 Assay for M06 Transcription Factor (Internal Marker) (AID 2283790)
# Procedure, shortened: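 Transfected HepG2 multi-reporter system treated 24 h in the presence of 3 nM 6-alpha-fluorotestosterone. The M06 internal marker transcript was quantified by RT-PCR with capillary electrophoresis as a background control, and gain of signal was scored versus DMSO.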
# [4] = ATG_M_61_XSP1: Attagene TRANS-FACTORIAL Multi-Species (XSP1) HepG2 Assay for M61 Transcription Factor (Internal Marker) (AID 2283797)
# Procedure, shortened: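 HepG2 cells transiently transfected with multiplexed GAL4-driven reporter units, dosed 24 h with 3 nM 6-alpha-fluorotestosterone present. Reporter mRNA quantified by RT-PCR, 6-FAM labelling, HpaI digestion and capillary electrophoresis; internal-marker background control, gain of signal versus DMSO.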
# [5] = molecular target: Peroxisome proliferator-activated receptor gamma (Homo sapiens) (UniProt P37231); experiment: ATG_hPPARg_XSP1: Attagene TRANS-FACTORIAL Multi-Species (XSP1) HepG2 Assay for human Peroxisome Proliferator-activated Receptor gamma (PPARg) (AID 2283800)
# Chain of Peroxisome proliferator-activated receptor gamma (Homo sapiens) (P37231 whole entry, looked up, the tested form may be a part): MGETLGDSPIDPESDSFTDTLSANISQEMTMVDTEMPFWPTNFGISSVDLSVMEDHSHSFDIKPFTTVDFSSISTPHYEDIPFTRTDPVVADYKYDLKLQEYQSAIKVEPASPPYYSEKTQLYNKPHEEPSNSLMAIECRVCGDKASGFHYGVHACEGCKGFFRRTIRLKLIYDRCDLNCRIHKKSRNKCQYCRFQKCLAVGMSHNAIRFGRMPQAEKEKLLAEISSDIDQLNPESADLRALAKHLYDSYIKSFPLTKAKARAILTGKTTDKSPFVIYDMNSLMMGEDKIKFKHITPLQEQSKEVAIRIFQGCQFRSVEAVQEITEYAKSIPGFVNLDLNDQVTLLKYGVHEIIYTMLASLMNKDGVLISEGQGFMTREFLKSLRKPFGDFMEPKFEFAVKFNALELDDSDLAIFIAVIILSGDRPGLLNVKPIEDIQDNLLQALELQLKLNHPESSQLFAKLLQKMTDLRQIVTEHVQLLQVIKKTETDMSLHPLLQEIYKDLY
# Procedure, shortened: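 HepG2 cells transiently transfected with GAL4-UAS reporter units carrying chimeric NR-Gal4 proteins; 3 nM 6-alpha-fluorotestosterone present. After 24 h dosing, reporter mRNA quantified by RT-PCR and capillary electrophoresis; gain of signal relative to DMSO.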
# [6] = system: zebrafish Peroxisome Proliferator-activated Receptor gamma (PPARg), gene 557037; experiment: ATG_zfPPARg_XSP1: Attagene TRANS-FACTORIAL Multi-Species (XSP1) HepG2 Assay for zebrafish Peroxisome Proliferator-activated Receptor gamma (PPARg) (AID 2283801)
# Procedure, shortened: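 HepG2 cells transiently transfected with GAL4-UAS reporter units including a zebrafish PPARg–GAL4 chimera, dosed 24 h with 3 nM 6-alpha-fluorotestosterone present. Reporter mRNA quantified by RT-PCR, FAM labelling, HpaI digestion and capillary electrophoresis; induction versus DMSO.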
# [7] = molecular target: Nuclear receptor subfamily 1 group I member 2 (Mus musculus) (UniProt O54915); experiment: ATG_mPXR_XSP1: Attagene TRANS-FACTORIAL Multi-Species (XSP1) HepG2 Assay for mouse Pregnane X Receptor (PXR) (AID 2283803)
# Chain of Nuclear receptor subfamily 1 group I member 2 (Mus musculus) (O54915 whole entry, looked up): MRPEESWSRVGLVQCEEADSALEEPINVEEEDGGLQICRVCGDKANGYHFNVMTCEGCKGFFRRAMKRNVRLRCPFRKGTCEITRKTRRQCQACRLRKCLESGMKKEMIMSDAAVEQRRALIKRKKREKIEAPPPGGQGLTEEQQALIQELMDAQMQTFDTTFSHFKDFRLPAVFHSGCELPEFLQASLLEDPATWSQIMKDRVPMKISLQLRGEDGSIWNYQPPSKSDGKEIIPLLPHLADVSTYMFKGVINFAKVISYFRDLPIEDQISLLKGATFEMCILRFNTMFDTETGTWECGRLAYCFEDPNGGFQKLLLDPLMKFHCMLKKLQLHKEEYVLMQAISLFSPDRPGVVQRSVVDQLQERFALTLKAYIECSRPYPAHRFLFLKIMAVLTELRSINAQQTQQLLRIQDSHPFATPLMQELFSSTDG
# Procedure: ATG_XSP1_multi-species_TRANS is a cell-based, multiplexed assay created by modifying the existing Attagene TRANS-FACTORIAL system to include a panel of nuclear receptors from some or all the following species: human (Homo sapiens), mouse (Mus musculus), frog (Xenopus laevis), zebrafish (Danio rerio), chicken (Gallus gallus), and turtle (Chrysemys picta). The ECOTOX-FACTORIAL format uses HepG2, a human liver cell line, with measurements taken at 24 hours after chemical dosing in a 24-well plate. Xsp1 included 3 nM 6-alpha-fluorotestosterone to partially stimulate the androgen receptor.ATG_mPXR_XSP1 is one of 29 assay components measured or calculated from the ATG_XSP1_multi-species_TRANS assay. It is designed to make measurements of mRNA induction, a form of inducible reporter, as detected with fluorescence intensity signals by Reverse transcription polymerase chain reaction (RT-PCR) and Capillary electrophoresis technology.The assay endpoint ATG_mPXR_XSP1 was analyzed in the positive analysis fitting direction relative to DMSO as the negative control and baseline of activity. […] Furthermore, this assay endpoint can be referred to as a primary readout, because this assay has produced multiple assay endpoints where this one serves a reporter gene function. […]
# [8] = molecular target: human Thyroid hormone Receptor alpha (TRa), THRA (gene 7067) (UniProt P10827); experiment: ATG_hTRa_XSP1: Attagene TRANS-FACTORIAL Multi-Species (XSP1) HepG2 Assay for human Thyroid hormone Receptor alpha (TRa) (AID 2283805)
# Chain of human Thyroid hormone Receptor alpha (TRa), THRA (gene 7067) (P10827 whole entry, looked up, the tested form may be a part): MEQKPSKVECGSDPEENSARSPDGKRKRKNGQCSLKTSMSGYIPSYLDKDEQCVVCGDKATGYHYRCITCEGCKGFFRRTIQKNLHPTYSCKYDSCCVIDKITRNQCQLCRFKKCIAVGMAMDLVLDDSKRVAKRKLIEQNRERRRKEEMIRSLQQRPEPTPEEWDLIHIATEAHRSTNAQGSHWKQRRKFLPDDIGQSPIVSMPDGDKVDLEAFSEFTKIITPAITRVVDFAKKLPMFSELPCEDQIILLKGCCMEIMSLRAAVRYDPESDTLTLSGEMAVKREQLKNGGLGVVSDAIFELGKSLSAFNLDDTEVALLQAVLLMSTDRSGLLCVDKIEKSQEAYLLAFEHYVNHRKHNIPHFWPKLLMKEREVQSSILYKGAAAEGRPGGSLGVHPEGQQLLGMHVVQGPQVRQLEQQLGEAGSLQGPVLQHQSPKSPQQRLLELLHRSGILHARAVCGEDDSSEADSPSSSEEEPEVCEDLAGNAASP
# Procedure, shortened: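 HepG2 cells transiently transfected with GAL4-UAS reporter units expressing chimeric NR-Gal4 proteins, dosed 24 hours with 3 nM 6-alpha-fluorotestosterone present. Reporter mRNA measured by RT-PCR and capillary electrophoresis; gain of signal fitted versus DMSO.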
# [9] = molecular target: zebrafish Thyroid Hormone Receptor alpha (TRa), thraa (gene 30670) (UniProt Q98867); experiment: ATG_zfTRa_XSP1: Attagene TRANS-FACTORIAL Multi-Species (XSP1) HepG2 Assay for zebrafish Thyroid Hormone Receptor alpha (TRa) (AID 2283807)
# Chain of zebrafish Thyroid Hormone Receptor alpha (TRa), thraa (gene 30670) (Q98867 whole entry, looked up, the tested form may be a part): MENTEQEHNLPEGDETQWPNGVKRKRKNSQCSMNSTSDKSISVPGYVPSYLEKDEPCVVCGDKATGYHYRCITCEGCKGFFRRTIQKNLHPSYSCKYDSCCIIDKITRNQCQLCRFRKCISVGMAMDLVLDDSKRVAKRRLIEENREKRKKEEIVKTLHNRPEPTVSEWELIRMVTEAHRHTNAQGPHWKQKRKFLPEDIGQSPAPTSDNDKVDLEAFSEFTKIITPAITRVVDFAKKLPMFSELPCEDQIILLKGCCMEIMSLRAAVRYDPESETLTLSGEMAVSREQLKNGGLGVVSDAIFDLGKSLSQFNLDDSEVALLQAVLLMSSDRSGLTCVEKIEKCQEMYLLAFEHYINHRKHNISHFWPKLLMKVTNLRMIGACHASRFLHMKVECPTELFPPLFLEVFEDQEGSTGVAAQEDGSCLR
# Procedure, shortened: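 HepG2 cells transiently transfected with GAL4-UAS reporter units including a zebrafish TRa–Gal4 chimera, dosed 24 h with 3 nM 6-alpha-fluorotestosterone present. Reporter mRNA quantified by RT-PCR and capillary electrophoresis; gain versus DMSO.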
# [10] = system: turtle Thyroid Hormone Receptor, alpha (TRa), gene 101949057; experiment: ATG_trTRa_XSP1: Attagene TRANS-FACTORIAL Multi-Species (XSP1) HepG2 Assay for turtle Thyroid Hormone Receptor, alpha (TRa) (AID 2283806)
# Procedure, shortened: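 HepG2 cells transiently transfected with GAL4-UAS reporter units and chimeric receptor-Gal4 constructs, with 3 nM 6-alpha-fluorotestosterone present. Reporter mRNA was quantified 24 h after dosing by RT-PCR, 6-FAM labelling and capillary electrophoresis; gain of signal versus DMSO.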
smiles,measurement,setting,value
CCCCCCOc1ccc(O)cc1,AC50,[1],13.3 µM (active)
COC(=O)c1ccc(C(=O)OC)cc1,outcome,[2],inactive
CCCCCCOC(C)=O,outcome,[2],inactive
CC(CCO)CC(C)(C)C (stereo not given),outcome,[1],inactive
CCCCOCCOCCOCCO,outcome,[2],inactive
CC/C(=C(\c1ccccc1)c1ccc(OCCN(C)C)cc1)c1ccccc1,outcome,[3],inactive
same,outcome,[4],inactive
same,outcome,[5],inactive
same,outcome,[6],inactive
same,outcome,[7],inactive
same,outcome,[8],inactive
same,outcome,[9],inactive
CCC(C)(C)C1CCC(=O)CC1,outcome,[1],inactive
CC(C)(CO)CO,outcome,[1],inactive
CCCCCCCCCCOC(=O)c1ccccc1C(=O)OCCCCCCCC,outcome,[1],inactive
COc1cc(OC)c2ccc(=O)oc2c1,AC50,[1],3.3 µM (active)
CC1=CCC(C(C)(C)O)CC1 (stereo not given),AC50,[1],7.98 µM (active)
CC(C)(C)c1cccc(O)c1,outcome,[1],inactive
O=C(O)c1ccccc1O,AC50,[2],7090 µM (active)
COC(=O)c1cccc(C(=O)OC)c1,outcome,[1],inactive
CC(=O)N(C)C,outcome,[1],inactive
CC(=O)OC/C=C(C)/C=C/C=C(C)/C=C/C1=C(C)CCCC1(C)C,AC50,[2],87.5 µM (active)
C#C[C@]1(O)CC[C@H]2[C@@H]3CCc4cc(O)ccc4[C@H]3CC[C@@]21C,outcome,[3],inactive
same,outcome,[4],inactive
same,outcome,[5],inactive
same,outcome,[8],inactive
same,outcome,[10],inactive
same,outcome,[9],inactive
CC1COC(=O)O1 (stereo not given),outcome,[1],inactive
CCOC(=O)C=Cc1ccccc1,outcome,[2],inactive
